Vaccinia mCherry: inhibitors of vaccinia virus infection (mCherry reporter signal). Vaccinia virus mCherry reporter infection, fluorescence. Potency, µM (highest dose often 36.5 µM), hits mostly inhibitors. actives 0.63% (n = 310,000); calls by dose curve; tested in A549 cells; note: nearly all actives have a fitted effect of over 35% in size
Lassa entry inh: blocks Lassa virus binding to or entry into cells | Lassa virus pseudotype entry inhibition, cell reporter | Potency, µM (doses to about 37.9 µM), most hits filed as inhibitors | actives 1.2% (n = 300,000) | AID 540256; calls by dose curve; tested in HEK293 cells; note: nearly all actives have a fitted effect of over 50% in size
MARV entry inh: Marburg virus entry inhibition. Marburg virus pseudotyped entry inhibition, cell reporter. Potency, µM (series often up to 37.8 µM), most hits filed as inhibitors. actives 1.8% (n = 300,000). AID 540276; calls by dose curve; tested in HEK293 cells
Shiga toxin inh: inhibitors of Shiga toxin in Vero cells | actives 9.2% (n = 290,000) | inhibition, % at 38.7 µM | Vero cells, Shiga toxin protein synthesis inhibition reporter; in the data active = inhibition mostly above about 28%, no sharp cut-off; inactive = mostly below about 43%
Vaccinia Venus: vaccinia inhibition (Venus reporter). Vaccinia virus Venus reporter expression, fluorescence. Potency, µM (titrated, usually from 36.5 µM), hits mostly inhibitors. actives 0.46% (n = 330,000); calls by dose curve; tested in A549 cells; note: nearly all actives have a fitted effect of over 30% in size
CHX counter-1: counter-screen hit for Shiga toxin inhibitors, cycloheximide. AID 2314. actives 12% (n = 300,000). cell reporter, cycloheximide protein synthesis inhibition counterscreen. max response, %; in the data active = max response mostly above about 13%, no sharp cut-off; inactive = mostly below about 14%; note: read at 38.3 µM for the half of the compounds with a filed dose
CHX counter-2: affects protein synthesis reporter in cycloheximide counter-screen. shares compounds with Shiga toxin inh. Cycloheximide counterscreen, protein synthesis reporter, Shiga toxin assay. Potency, µM (series often up to 38.3 µM), most hits filed as activators. actives 3% (n = 510). AID 2318; calls by dose curve
Numbers stand for hits; - = inactive; ? = inconclusive; . = no result given; ! = not active in a repeat. Shown is part of a subset that was picked to be rich in hits.

SMILES	Vaccinia mCherry	Lassa entry inh	MARV entry inh	Shiga toxin inh	Vaccinia Venus	CHX counter-1	CHX counter-2
O=C(CSc1nnc2scc(-c3ccccc3)n12)Nc1nsc(-c2ccccc2)n1	.	-	20.6µM!	-	.	-	.
CNC(=S)NNC(=O)c1cc(C(C)(C)C)nn1Cc1ccc(F)cc1	-	-	-	-	-	-	.
COc1cc(NC(=O)CN2C(=O)CCc3cc(Br)ccc32)cc(OC)c1OC	-	-	.	.	-	.	.
O=C(/C=C/Nc1ccc(F)cc1F)c1ccco1	-	?	?	48.7	-	-	0.252µM
Oc1ccc(C2C[C@H]3CC[C@@H]2C3)cc1O (some centres undefined)	-	-	?	33.6	-	-	-
Cc1ccc(Cl)cc1NC(=O)CCS(=O)(=O)c1cccc2nonc12	-	-	-	-	-	-	.
CCCOP(=O)(OCCC)c1nc(-c2ccccc2)oc1NCc1ccccc1	?	?	?	20	?	-	-
CC(C)Oc1ccc2ccccc2c1CNC[C@H]1O[C@@H](n2ccc(=O)[nH]c2=O)[C@H](O)[C@@H]1O	-	.	.	.	-	.	.
COC(=O)c1c(NC(=O)c2ccn(C)n2)sc2c1CCC2	.	.	.	40.0	.	-	?
O=C(CSc1nc2ccccc2c(=O)n1NC(=O)Cc1ccccc1)NCc1ccccc1	.	-	-	-	.	-	.
COc1nc2ccccc2c(=O)n1-c1ccc(C)cc1	-	?	-	19	-	-	-
O=C(Cn1cnc2cc([N+](=O)[O-])ccc2c1=O)NCc1ccc(Cl)cc1	?	-	-	47.1	-	-	-
CCOc1ccc(NC(=O)CN2CCN(CC(=O)Nc3ccccc3OCC)CC2)cc1	-	-	.	.	-	.	.
COc1cccc(NC(=O)C(OC(=O)c2cnc(C)cn2)c2ccccc2)c1 (centres undefined)	-	-	-	.	-	.	.
CSc1ncccc1C(=O)OCC(=O)c1ccccc1	-	-	-	-	-	-	.
O=C(CC1CC2CCC1C2)NCCc1ccc(Cl)cc1 (centres undefined)	-	-	-	49.4	-	-	-
O=C(Nc1cn(-c2ccccc2)nc1-c1cccs1)c1ccco1	.	-	?	91.8	-	18.3	.
CN1CCN(C(=O)CN(C)S(=O)(=O)c2ccc(F)cc2)CC1	-	-	-	38	-	-	-
COc1ccc2nc(C)c(C(N)=O)cc2c1	?	-	?	-	?	-	.
Cc1c(/C=N\NC(=O)c2c[nH]c3ccccc23)cnn1C	-	-	?	46	-	15	.
N#C/C(=C\c1cn(CCOc2ccccc2)c2ccccc12)C(=O)NCc1ccco1	.	-	-	-	.	16.0	.
O=C(NNC(=O)c1nc(Cl)ccc1Cl)c1ccc(F)cc1	.	.	.	24	.	-	-
CCc1ccc2oc(C(=O)Nc3nonc3C)c(C)c2c1	.	.	.	106	.	36	.
Cc1ccc(S(=O)(=O)N2CCC(C(=O)N[C@@H](Cc3ccccc3)C(=O)O)CC2)cc1	.	-	?	34.0	.	-	-
Cc1ccc(O)c(NC(=O)C2CCCCC2)c1	?	-	-	34	?	-	-
SMILES	Vaccinia mCherry	Lassa entry inh	MARV entry inh	Shiga toxin inh	Vaccinia Venus	CHX counter-1	CHX counter-2
CCOC(=O)c1ccccc1NC(=O)N(C)CCc1c(C)nn(CC)c1C	-	-	.	.	-	.	.
CCOC(=O)c1cc2sccc2n1CCCN1C(=O)c2ccccc2C1=O	-	-	-	110	-	-	-
Cc1c(C(=O)NCC(C)(C)N2CCOCC2)cnn1-c1nccc(-c2cccs2)n1	-	.	.	.	-	.	.
Cc1cc2[nH]c(=O)c(=O)[nH]c2cc1S(=O)(=O)Nc1ccccc1F	.	.	.	-	.	-	.
CCNc1c(NC(=O)c2cccs2)c(=O)oc2ccccc12	-	-	-	30.3	-	-	-
Cc1ccccc1Nc1nc(N)nc(COC(=O)c2cccn2C)n1	-	?	-	68.5	-	35.8	.
Cc1cccc(C(=O)N2CCOc3ccc(CN(C)Cc4cc(C5CC5)n[nH]4)cc3C2)n1	-	.	.	.	-	.	.
CCSc1nnc(-c2ccc(S(=O)(=O)N3CCCC3)cc2)n1C	-	-	-	67.0	-	-	-
COc1ccc(/C=N/Nc2nonc2N)cc1OC	-	-	-	-	-	-	.
CC1CCc2sc(C(=O)NN)cc2C1 (centres undefined)	-	.	.	36.3	-	-	-
CCOC(=O)C1CCN(C(=O)c2ccc(OC3CCN(C(=O)COC)CC3)cc2)CC1	.	.	.	-	.	11	.
Cc1ccc2c(c1)c(C)c(C)n2CC(O)Cn1nc(C)cc1C (centres undefined)	-	-	-	-	-	-	.
CN1C(=O)/C(=C/c2ccccc2Cl)Sc2ccc(C(=O)NCc3cccnc3)cc21	-	?	?	-	-	-	.
COc1cccc(-c2csc(N3CCN(C(=O)Nc4ccc(F)cc4)CC3)n2)c1	?	-	?	33.7	?	-	-
CCN1CCCC1CNC(=O)c1ccc(Sc2ccccc2Cl)c([N+](=O)[O-])c1 (centres undefined)	-	-	?	-	-	-	.
CCC(C)NC(=O)c1ccc2c(SCC(=O)O)c3c(nc2c1)CCCC3 (centres undefined)	-	-	-	-	-	-	.
CCC(=O)c1ccc(OCC(=O)OCC(=O)c2cc(C)n(CC3CCCO3)c2C)cc1 (centres undefined)	-	-	-	.	-	.	.
O=C(Nc1ccc(Cl)cc1)c1ccncc1	-	-	-	52.2	-	-	?
COc1cccc([C@H]2Oc3ccc(OC)cc3/C(=N\OC[C@@H](O)COCc3ccco3)[C@@H]2O)c1	.	.	-	.	.	.	.
O=C(Nc1nc(-c2ccccc2)c(-c2ccccc2)o1)c1ccc(F)cc1	?	-	10µM	-	?	-	.
COC(=O)CCc1sc(NC2CCCCC2)nc1-c1ccc(OC)cc1	-	-	?	-	-	25.0	.
Cc1ccc(C)c(-c2nnc(NC(=O)CCS(=O)(=O)c3ccccc3)o2)c1	-	-	-	.	-	.	.
COc1ccc(CC(=O)Nc2nc(-c3ccccc3)c(C(C)=O)s2)cc1OC	-	?	11µM	-	-	-	.
COCCCNC(=O)C1CCN(C(=O)c2cc3sccc3n2Cc2ccc(Cl)cc2)CC1	-	.	?	.	-	.	.
COc1ccc(-c2nn(-c3cccc(F)c3)c3c2cnc2cc(OC)c(OC)cc23)cc1	-	-	.	.	-	.	.
COCCCNC(=O)c1cn(C)c(=O)c2c1c1ccccc1n2C	-	-	-	33	-	-	-
O=C(c1cc(Cl)ccc1[N+](=O)[O-])N1CCc2ccccc2C1	-	-	-	-	-	-	.
